Measured values taken from PubChem BioAssay (Tox21).
Inconclusive results are not listed. Calls of active or inactive are those of the source. Calls come from the whole dose curve.
% is set by controls: 0 for no effect and ±100 for the full control effect.

The compounds below were run against Beta-2 adrenergic receptor (Homo sapiens) (UniProt P07550) (assay: Adrenergic beta2 receptor (ADRB2) small molecule agonists, cell-based qHTS assay (AID 1963593)). Conditions: CHO-ADRB2 cells, cAMP HTRF, 30 min; series mostly up to 42.5 µM; activation: at the top concentration.
Chain of Beta-2 adrenergic receptor (Homo sapiens) (P07550 whole entry, looked up): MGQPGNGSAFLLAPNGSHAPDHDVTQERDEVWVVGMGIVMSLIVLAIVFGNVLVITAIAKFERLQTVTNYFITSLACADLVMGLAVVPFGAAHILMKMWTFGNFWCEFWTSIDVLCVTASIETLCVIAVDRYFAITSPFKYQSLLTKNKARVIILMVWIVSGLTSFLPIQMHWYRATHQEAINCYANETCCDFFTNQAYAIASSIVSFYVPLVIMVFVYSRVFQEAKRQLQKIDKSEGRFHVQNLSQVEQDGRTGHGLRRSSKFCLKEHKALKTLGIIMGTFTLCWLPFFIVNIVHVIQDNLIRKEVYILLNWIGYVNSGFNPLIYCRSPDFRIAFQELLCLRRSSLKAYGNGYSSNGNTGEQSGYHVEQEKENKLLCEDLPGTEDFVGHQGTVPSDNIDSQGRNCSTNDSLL
Excerpt: National Center for Advancing Translational Sciences [NCATS]
Division of Preclinical Innovation [DPI]
U.S. Environmental Protection Agency [EPA]
National Institutes of Environmental Health Sciences [NIEHS]
National Toxicology Program [NTP]
U.S. Food and Drug Administration [FDA]
Beta adrenergic receptors (Beta-ARs) belong to the G-protein coupled receptor (GPCR) superfamily, includes three subtypes - beta1, beta2, and beta3. Beta1-AR is the predominant receptor subtype expressed in the heart, and beta2-AR is expressed in the kidney, lung, blood vessel and in the heart, and beta3 is found in the adipocytes. Beta1 and 2 ARs couple to Gs protein and elevate cyclic adenosine mono phosphate (cAMP), which activates protein kinase A and leads to the downstream signaling responsible for the physiological actions. Beta-AR agonists or antagonists are the most prescribed therapeutic agents for heart failure and asthma, and these were one of the first target receptors for the rational drug design. Tox21 10K compound library was screened using the cAMP-Gs dynamic assay (Cisbio Bioassays, Shelton, CT) to identify agonists/antagonists of the Gs-coupled human adrenergic, beta2 receptor (ADRB2) in the CHO-ADRB2 cell line (Codex BioSolutions, Inc. Gaithersburg, MD), which stably over-expresses ADRB2. The principle of cAMP-Gs dynamic assay is based on HTRF technology, which facilitates the fluorescence resonance energy transfer (FRET) between donor Europium cryptate and acceptor d2-labeled cAMP. The cAMP generated within cells competes with the red acceptor, d2-labled cAMP, for binding to the monoclonal anti-cAMP-cryptate (Europium donor). An increase in intracellular cAMP leads to the disruption of FRET signal, and the signal is inversely proportional to the cAMP concentration. Isoproterenol HCl (Sigma-Aldrich, St. Louis, MO) was used as a positive control in the screening.
Tox21 Assay Protocol Summary:
CHO-ADRB2 cells were dispensed at 1,000/well in 4uL assay medium into white/solid 1536-well plates (Greiner Bio-One North America Inc., Monroe, NC) using a Multidrop Combi dispenser (ThermoFisher Scientific, Waltham, MA). The assay plates were incubated at 37C and 5% CO2 for an overnight (18-20hr). Then positive control and test compounds dissolved in DMSO were transferred to the assay plates at 23nL using a Pintool station (Wako, San Diego, CA). Following the compound and positive control transfer, 1uL stimulation mix containing 100uM IBMX and 25uM Ro-20-1724 was added to each well of the assay plates using BioRAPTR Flying Reagent Dispenser (FRD, Beckman Coulter, Brea, CA). The assay plates were incubated at room temperature for 0.5hr. Then 2.5ul each d2-labled cAMP and anti-cAMP-cryptate solutions were added separately to each well of the assay plates using an FRD and the assay plates were incubated at room temperature for 1hr.
In the case of CN1CCN(c2c(F)cc3c(=O)c(C(=O)O)cn4c3c2OCN4C)CC1, the “activation” value was 0.0624% [at 19 µM] (inactive).
With CCCCCC(=O)OCC the “activation” value was 1.84% [at 92.4 µM] (inactive).
Cc1nnc(C(=O)NC(C)(C)c2nc(C(=O)NCc3ccc(F)cc3)c(O)c(=O)n2C)o1 was tested, and the “activation” value was 1.81% (inactive).
With CS(=O)(=O)c1ccc([C@@H](C[C@H]2CCC(=O)C2)C(=O)Nc2cnccn2)cc1Cl the “activation” value was -3.2% [at 92.4 µM] (inactive).
In the case of CCCOc1ccc(C(=O)OCCN(CC)CC)cc1N, the “activation” value was 13.5% (inactive).
In the case of O=c1[nH]c(=O)c2[nH]c(=O)[nH]c2[nH]1, the activation was 11.5% [at 8.39 µM] (inactive).
With CCOc1nc2cccc(C(=O)O)c2n1Cc1ccc(-c2ccccc2-c2nn[nH]n2)cc1 the “activation” value was 5.69% (inactive).
For CO[Si](CCCn1c(=O)n(CCC[Si](OC)(OC)OC)c(=O)n(CCC[Si](OC)(OC)OC)c1=O)(OC)OC, the “activation” value was -3.5% (inactive).
For O=[N+]([O-])c1ccc(/C=N\O)o1, the “activation” value was 13.1% (inactive).
For Oc1ccccc1Cc1ccccc1O, the “activation” value was 1.31% [at 92.4 µM] (inactive).
With O=C(O)CCCC[P+](c1ccccc1)(c1ccccc1)c1ccccc1 the “activation” value was 13.9% (inactive).
With COCCO the “activation” value was -2.36% [at 92.4 µM] (inactive).
With CCCCCCCCCCOC(C)=O the “activation” value was 9.29% [at 92.4 µM] (inactive).
In the case of CCCCCCCCN1CCCC1=O, the “activation” value was 22.5% [at 92.4 µM] (inactive).
In the case of CCOC(=O)Cn1cccc1-c1nc(-c2ccc(OC)cc2)c(-c2ccc(OC)cc2)s1, the “activation” value was 9% (inactive).
For CCCCCCCCCCCCCCC1CO1 (stereo not given), the “activation” value was -18.5% [at 92.4 µM] (inactive).
For CC1=C(C(=O)OC(C)C)C(c2cccc([N+](=O)[O-])c2)C(C(=O)OC2CN(C(c3ccccc3)c3ccccc3)C2)=C(N)N1 (stereo not given), the “activation” value was 6.82% (inactive).
In the case of N=C1N=C(N)c2ccccc21, the “activation” value was 31.5% [at 92.4 µM] (inactive).
With CCCCCCCCCCCCCCCCOP(=O)([O-])OCC[N+](C)(C)C the “activation” value was -15.6% (inactive).
With c1cnc2c(n1)CCCC2 the “activation” value was 4.55% [at 92.4 µM] (inactive).
In the case of CCc1ccc(C(=O)C(C)CN2CCCCC2)cc1 (stereo not given), the “activation” value was 13.3% (inactive).
CCCOC(=O)c1ccc(N)cc1 was tested, and the “activation” value was 14% (inactive).
For C=CN1CCCCCC1=O, the “activation” value was 2.49% [at 92.4 µM] (inactive).
For CCC(Cc1ccccc1)(C(=O)c1ccc(N2CCOCC2)cc1)N(C)C (stereo not given), the “activation” value was 0.609% [at 92.4 µM] (inactive).
In the case of Cc1nc2ccccc2n1Cc1ccc(Cl)cc1, the “activation” value was 4.8% (inactive).
In the case of CCCCCCC/C=C/C=O, the “activation” value was 24.3% [at 92.4 µM] (inactive).
Cc1ccnc2ccccc12 was tested, and the “activation” value was 4.61% [at 92.4 µM] (inactive).
O=C1c2cccc(O)c2C(=O)c2c(O)cc(CO)cc21 was tested, and the “activation” value was 12.1% [at 92.4 µM] (inactive).
In the case of CCCCCCCC/C=C\CCCCCCCC(=O)OC, the “activation” value was 6.92% [at 92.4 µM] (inactive).
In the case of CC(C)C(=O)OC/C=C/c1ccccc1, the “activation” value was 2.59% [at 92.4 µM] (inactive).
Cc1ccc(N(CC2=NCCN2)c2cccc(O)c2)cc1 was tested, and the “activation” value was -1.39% (inactive).
For CCCCC(CC)COC(=O)COc1ccc(Cl)cc1Cl (stereo not given), the “activation” value was 27.3% [at 92.4 µM] (inactive).
O=C(O)Cc1cn(-c2ccccc2)nc1-c1ccc(Cl)cc1 was tested, and the “activation” value was -16.2% (inactive).
In the case of O=C(NCCc1c[nH]c2ccccc12)c1cccnc1, the “activation” value was -19.1% (inactive).
COc1cc(OC)cc(OC)c1 was tested, and the “activation” value was -1.16% (inactive).
With CC(C)(O)c1coc(S(=O)(=O)NC(=O)Nc2c3c(cc4c2CCC4)CCC3)c1 the “activation” value was 7.12% [at 92.4 µM] (inactive).
With CN(C)CCc1c[nH]c2ccc(C[C@H]3COC(=O)N3)cc12 the “activation” value was 3.48% (inactive).
CCN(CC)CC(=O)Nc1c(C)cccc1C(=O)OC was tested, and the “activation” value was -14.6% (inactive).
With O=C(O)c1cccc(Oc2ccccc2)c1 the “activation” value was -17% [at 92.4 µM] (inactive).
For COc1ccc(-n2nc(C(F)F)cc2-c2ccc(S(C)=O)cc2)cc1 (stereo not given), the “activation” value was -1.87% [at 92.4 µM] (inactive).
